According to PubChem BioAssay AID1159580 (chemical genetic matrix, 2015):
Values joined by “and” are separate entries in the source; they are usually repeats but may differ in a detail not shown here. Equal entries are not always repeated. The campaign covered roughly 5,500 compounds. About 2,000 (36%) were called active. About 18% were inconclusive and are not listed. Rule as the data show it: active = normalized growth mostly below about 0.91 (no sharp cut-off); inconclusive = no clear call, values can overlap the other calls; inactive = mostly above about 0.92. The list shows a part of the results.

Assay: chemical genetic growth profiling, strain panel (AID 1159580);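 also: tested at 20 µM; growth read once vehicle control cultures reached saturation at 30 °C; 1 = growth at the plate median or of vehicle wells; lower values mean less growth of the strain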
Details: growth OD

Measured: normalized growth

Cc1cc(C(C)(C)C)c(O)c(C)c1CC1=NCCN1
inactive: S. cerevisiae deletion strains, locus YJR066W, strain TOR1, active compounds read low 0.928 | S. cerevisiae deletion strains, locus YJR075W, strain HOC1, active compounds read low 0.995 | S. cerevisiae deletion strains, locus YKL009W, strain mrt4, active compounds read low 1.01 | S. cerevisiae deletion strains, locus YKL068W, active compounds read low 1 | S. cerevisiae deletion strains, locus YKL085W, strain MDH1 (second series), active compounds read low 1 | S. cerevisiae deletion strains, locus YKL085W, strain MDH1, active compounds read low 1 | S. cerevisiae deletion strains, locus YKL160W, strain elf1, active compounds read low 1.02 | S. cerevisiae deletion strains, locus YKL190W, strain CNB1, active compounds read low 0.991 | S. cerevisiae deletion strains, locus YKR001C, strain vps1, active compounds read low 1.02 | S. cerevisiae deletion strains, locus YKR026C, strain gcn3, active compounds read low 1.01 | S. cerevisiae deletion strains, locus YKR091W, strain srl3, active compounds read low 0.996 | S. cerevisiae deletion strains, locus YLL001W, strain dnm1, active compounds read low 1.01 | S. cerevisiae deletion strains, locus YLL026W, active compounds read low 1.02 | S. cerevisiae deletion strains, locus YLL041C, strain sdh2, active compounds read low 1.01 | S. cerevisiae deletion strains, locus YLR027C, strain aat2, active compounds read low 1 | S. cerevisiae deletion strains, locus YLR039C, strain RIC1, active compounds read low 1.01 | S. cerevisiae deletion strains, locus YLR058C, strain SHM2, active compounds read low 0.991 | S. cerevisiae deletion strains, locus YLR102C, strain apc9, active compounds read low 1 | S. cerevisiae deletion strains, locus YLR113W, strain HOG1, active compounds read low 0.997 | S. cerevisiae deletion strains, locus YLR221C, strain rsa3, active compounds read low 1.01 | S. cerevisiae deletion strains, locus YLR258W, strain gsy2, active compounds read low 1 | S. cerevisiae deletion strains, locus YLR262C, strain YPT6 (second series), active compounds read low 1.02 | S. cerevisiae deletion strains, locus YLR262C, strain YPT6, active compounds read low 0.974 | S. cerevisiae deletion strains, locus YLR268W, strain sec22, active compounds read low 1.01 | S. cerevisiae deletion strains, locus YLR320W, strain mms22, active compounds read low 1.02 | S. cerevisiae deletion strains, locus YLR330W, strain CHS5, active compounds read low 0.999 | S. cerevisiae deletion strains, locus YLR342W, strain FKS1 (second series), active compounds read low 0.984 | S. cerevisiae deletion strains, locus YLR342W, strain FKS1, active compounds read low 1 | S. cerevisiae deletion strains, locus YLR357W, strain rsc2, active compounds read low 1.02 | S. cerevisiae deletion strains, locus YLR370C, strain arc18, active compounds read low 1.01 | S. cerevisiae deletion strains, locus YLR371W, strain rom2, active compounds read low 1.01 | S. cerevisiae deletion strains, locus YLR384C, strain iki3, active compounds read low 1.02 | S. cerevisiae deletion strains, locus YLR418C, strain cdc73, active compounds read low 1.02 | S. cerevisiae deletion strains, locus YML016C, strain PPZ1, active compounds read low 0.998 | S. cerevisiae deletion strains, locus YML032C, strain rad52, active compounds read low 0.999 | S. cerevisiae deletion strains, locus YML120C, strain ndi1, active compounds read low 1.01 | S. cerevisiae deletion strains, locus YML124C, strain tub3, active compounds read low 1.02 | S. cerevisiae deletion strains, locus YMR058W, strain fet3, active compounds read low 1.01 | S. cerevisiae deletion strains, locus YMR078C, strain ctf18, active compounds read low 1.02 | S. cerevisiae deletion strains, locus YMR125W, strain sto1, active compounds read low 1 | S. cerevisiae deletion strains, locus YMR129W, active compounds read low 1 | S. cerevisiae deletion strains, locus YMR205C, strain PFK2, active compounds read low 1.04 | S. cerevisiae deletion strains, locus YMR223W, strain ubp8, active compounds read low 1 | S. cerevisiae deletion strains, locus YMR231W, strain pep5, active compounds read low 1.01 | S. cerevisiae deletion strains, locus YMR263W, strain SAP30, active compounds read low 1 | S. cerevisiae deletion strains, locus YMR307W, strain GAS1, active compounds read low 0.985 and 0.998 | S. cerevisiae deletion strains, locus YNL067W, strain RPL9B, active compounds read low 0.988 | S. cerevisiae deletion strains, locus YNL071W, strain lat1, active compounds read low 1 | S. cerevisiae deletion strains, locus YNL128W, strain TEP1, active compounds read low 0.998 and 1.04 | S. cerevisiae deletion strains, locus YNL153C, strain GIM3, active compounds read low 0.996 and 1.01 | S. cerevisiae deletion strains, locus YNL175C, strain NOP13, active compounds read low 1 | S. cerevisiae deletion strains, locus YNL183C, strain NPR1, active compounds read low 0.936 | S. cerevisiae deletion strains, locus YNL197C, strain WHI3, active compounds read low 1.01 | S. cerevisiae deletion strains, locus YNL209W, strain ssb2, active compounds read low 1 | S. cerevisiae deletion strains, locus YNL224C, strain SQS1, active compounds read low 1.02 | S. cerevisiae deletion strains, locus YNL233W, strain BNI4, active compounds read low 1 | S. cerevisiae deletion strains, locus YNL248C, strain rpa49, active compounds read low 0.997 | S. cerevisiae deletion strains, locus YNL250W, strain rad50, active compounds read low 1.01 | S. cerevisiae deletion strains, locus YNL271C, strain bni1, active compounds read low 1.02 | S. cerevisiae deletion strains, locus YNL298W, strain CLA4, active compounds read low 0.982 | S. cerevisiae deletion strains, locus YNL307C, strain MCK1, active compounds read low 1.01 | S. cerevisiae deletion strains, locus YNL322C, strain KRE1 (second series), active compounds read low 1.03 | S. cerevisiae deletion strains, locus YNL322C, strain KRE1, active compounds read low 0.998 | S. cerevisiae deletion strains, locus YNR049C, strain mso1, active compounds read low 1.01 | S. cerevisiae deletion strains, locus YNR052C, strain pop2, active compounds read low 1.02 | S. cerevisiae deletion strains, locus YOL006C, strain TOP1, active compounds read low 1.01 | S. cerevisiae deletion strains, locus YOL012C, strain htz1 1.23 | S. cerevisiae deletion strains, locus YOL147C, strain pex11, active compounds read low 1.01 | S. cerevisiae deletion strains, locus YOR001W, strain rrp6, active compounds read low 0.97 | S. cerevisiae deletion strains, locus YOR061W, strain CKA2, active compounds read low 1 | S. cerevisiae deletion strains, locus YOR069W, strain VPS5, active compounds read low 0.997 | S. cerevisiae deletion strains, locus YOR070C, strain gyp1, active compounds read low 1.01 | S. cerevisiae deletion strains, locus YOR080W, strain dia2, active compounds read low 1 | S. cerevisiae deletion strains, locus YOR083W, strain WHI5 (second series), active compounds read low 1.02 | S. cerevisiae deletion strains, locus YOR083W, strain WHI5, active compounds read low 1.03 | S. cerevisiae deletion strains, locus YOR106W, strain vam3, active compounds read low 1.02 | S. cerevisiae deletion strains, locus YOR136W, strain idh2, active compounds read low 1 | S. cerevisiae deletion strains, locus YOR144C, strain elg1, active compounds read low 1 | S. cerevisiae deletion strains, locus YOR184W, strain ser1, active compounds read low 1.01 | S. cerevisiae deletion strains, locus YOR231W, strain MKK1, active compounds read low 1.01 | S. cerevisiae deletion strains, locus YOR265W, strain rbl2, active compounds read low 1 | S. cerevisiae deletion strains, locus YOR270C, strain vph1, active compounds read low 1.01 | S. cerevisiae deletion strains, locus YOR290C, strain snf2, active compounds read low 1.03 | S. cerevisiae deletion strains, locus YOR316C, strain cot1, active compounds read low 1 | S. cerevisiae deletion strains, locus YPL051W, strain arl3, active compounds read low 1.02 | S. cerevisiae deletion strains, locus YPL055C, strain LGE1, active compounds read low 0.983 | S. cerevisiae deletion strains, locus YPL078C, strain atp4, active compounds read low 1.01 | S. cerevisiae deletion strains, locus YPL106C, strain sse1, active compounds read low 1.04 | S. cerevisiae deletion strains, locus YPL240C, strain hsp82, active compounds read low 0.994 | S. cerevisiae deletion strains, locus YPL256C, strain CLN2, active compounds read low 0.961 | S. cerevisiae deletion strains, locus YPR119W, strain clb2, active compounds read low 1 | S. cerevisiae deletion strains, locus YPR141C, strain kar3, active compounds read low 1.01 | S. cerevisiae deletion strains, locus YPR163C, strain tif3, active compounds read low 1.02 | S. cerevisiae deletion strains, locus YPR167C, strain met16, active compounds read low 1.01 | S. cerevisiae deletion strains, strain wtn01, active compounds read low 1.01 | S. cerevisiae strains, strain wild type, active compounds read low 0.984
